UBC9 SUMO inh: SUMOylation inhibition | P63279 | HTRF SUMOylation assay, SAE1/SAE2 + UBC9, in vitro | inhibition, % at 35 µM | 290,000 compounds, 0.36% hits | AID 2006; in the data active = inhibition above about 50%, passing the limit was not always enough
SIRT5 block: sirtuin-5 (human) deacylase inhibition. Q9NXA8. Purified SirT5, succinyl-peptide AMC, trypsin-coupled fluorescence. inhibition, % at 15 µM. 330,000 compounds, 1.1% hits. AID 652115; in the data active = inhibition above about 15%
Target sequence (Q9NXA8 whole entry, looked up): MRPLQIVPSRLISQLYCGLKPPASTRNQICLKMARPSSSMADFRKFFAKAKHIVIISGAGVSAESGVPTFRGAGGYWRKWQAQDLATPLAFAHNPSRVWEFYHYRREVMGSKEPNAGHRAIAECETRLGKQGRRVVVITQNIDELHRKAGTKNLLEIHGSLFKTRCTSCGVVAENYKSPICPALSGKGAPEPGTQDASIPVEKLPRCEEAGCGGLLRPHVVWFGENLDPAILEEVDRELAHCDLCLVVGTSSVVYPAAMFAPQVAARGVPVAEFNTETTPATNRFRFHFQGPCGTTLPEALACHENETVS
CASP6 VEID inh: caspase-6 (human) enzyme inhibition | 350,000 compounds, 0.53% hits | P55212 | purified caspase-6, Z-VEID-R110 cleavage fluorescence | inhibition, % at 12.5 µM;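 active = mean inhibition across replicates at least about 35%, with every replicate also reaching that limit, limit read from the data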
Target sequence (P55212 24-179 limits assumed): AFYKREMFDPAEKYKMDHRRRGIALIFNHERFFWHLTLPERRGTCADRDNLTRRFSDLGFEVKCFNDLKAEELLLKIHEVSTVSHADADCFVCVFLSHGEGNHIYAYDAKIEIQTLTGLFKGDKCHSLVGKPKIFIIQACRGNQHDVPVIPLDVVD
Target sequence (P55212 194-293 limits assumed): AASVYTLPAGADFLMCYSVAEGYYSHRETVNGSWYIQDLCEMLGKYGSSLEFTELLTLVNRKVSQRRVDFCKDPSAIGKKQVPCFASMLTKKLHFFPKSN
NSD2 inh: NSD2 (human) methyltransferase inhibition; NSD2 peptide methylation, AlphaScreen, 120 min; inhibition, % at 12.5 µM; 310,000 compounds, 0.54% hits; in the data active = inhibition above about 50%
Hits are given with their value; . = inactive; / = not tested or not shown. Sampled rows, rich in hits. Any-hit rate of the full collection: about 1.6%.

SMILES | UBC9 SUMO inh | SIRT5 block | CASP6 VEID inh | NSD2 inh
CN(CC(=O)Nc1cccc(Cl)c1)S(=O)(=O)c1ccc2c(c1)n(C)c(=O)c(=O)n2C | . | 33 | . | .
O=C(Nc1ccccc1)c1ccccc1OCc1cccc([N+](=O)[O-])c1 | . | . | 36 | .
C[C@@H]1CN([C@H](C)CO)C(=O)Cc2cc(NC(=O)CCC(F)(F)F)ccc2O[C@H]1CN(C)S(=O)(=O)c1cccs1 | / | . | . | /
O=C(CN1CCOCC1)N[C@@H]1CC[C@H](CCNC(=O)C2CCCCC2)O[C@H]1CO | / | 15 | . | /
N#C[C@H]1[C@@H](c2ccc(C3=CCCC3)cc2)[C@H](CO)N1C(=O)c1ccccn1 | / | . | . | /
Cc1cc(C)c2c(CN3CCCC3)cc(=O)oc2c1 | / | . | . | /
CC(C)CC#Cc1ccc2c(c1)O[C@@H](CN(C)C(=O)c1ccccc1F)[C@H](C)CN([C@@H](C)CO)S2(=O)=O | / | . | . | /
C[C@@H]1CN([C@H](C)CO)C(=O)Cc2cc(NC(=O)Nc3ccc(C(F)(F)F)cc3)ccc2O[C@@H]1CN(C)Cc1ccc(C(=O)Nc2ccccc2N)cc1 | / | . | . | /
O=C(N/N=C/c1cc(Cl)cc([N+](=O)[O-])c1O)c1ccccc1NS(=O)(=O)c1cccs1 | 100 | . | . | .
CCOc1ccc(C(=O)NCCc2cnc[nH]2)cc1 | . | . | . | .
COc1cccc(-c2cn(CC[C@H]3CC[C@H](NC(=O)CC4CC4)[C@H](CO)O3)nn2)c1 | / | . | . | /
COc1ccc(-c2[nH]ncc2CN(CCO)CC23CC4CC(CC(C4)C2)C3)c(OC)c1 | . | 24 | . | .
Cc1cc(=O)n2c3c(c4c(cc13)c(CN(C)C)cc(=O)n4C)OC2 | / | . | 99 | /
Cc1ccc(C(=O)c2ccc([N+](=O)[O-])cc2)cc1 | . | / | / | .
O=C(NCCc1cnc[nH]1)c1ccc(-c2ccccc2)cc1 | . | 17 | . | .
CCOc1ccc(NC(=O)COC(=O)Cc2ccsc2)cc1 | / | 20 | . | .
COc1ccccc1CNC(=O)C1CCC(CNS(=O)(=O)c2cccs2)CC1 (stereo unspecified) | . | . | . | .
CO[C@@H](CN(C)Cc1ccc2c(c1)OCO2)[C@@H](C)CN(C(=O)Nc1ccc(F)cc1)[C@H](C)CO | / | 21 | . | /
O=C(COc1ccc2oc(-c3ccco3)cc(=O)c2c1)N1CCCCC1 | 52 | . | . | .
C#CCNC(=O)C[C@@H]1C[C@@]2(C(=O)OCC)CCC=C2N(Cc2ccc(Cl)cc2Cl)C1=O | / | . | 76 | /
Cc1ccccc1S(=O)(=O)N1CCCCN2[C@@H](CO)[C@H](c3ccc(-c4cccc(F)c4)cc3)[C@@H]2C1 | / | 18 | . | /
CC(C)OC(=O)C(C(=O)C(F)(F)F)c1cc(NS(=O)(=O)c2ccc3ccccc3c2)c2ccccc2c1O (stereo unspecified) | 71 | / | / | /
C[C@H](CO)N1C[C@H](C)[C@@H](CN(C)CC2CC2)OCCCC[C@H](C)Oc2ccc(NS(=O)(=O)c3ccc(Cl)cc3)cc2C1=O | / | . | . | /
CCC(=O)Nc1ccc2c(c1)C(=O)N(C)[C@H]1CC[C@@H](CC(=O)NCCc3ccccc3)O[C@H]1CO2 | / | . | . | /
O=C(CSc1nnc(-c2ccco2)n1-c1ccccc1Cl)Nc1cccc(C(=O)O)c1 | . | . | 55 | .
SMILES | UBC9 SUMO inh | SIRT5 block | CASP6 VEID inh | NSD2 inh
C[C@H](CO)N1C[C@H](C)[C@@H](CN(C)C(=O)C2CCOCC2)Oc2cc(C3=CCCCC3)ccc2S1(=O)=O | / | . | . | /
CCCCc1c(-c2ccccc2F)ncn1CCc1ccccc1OC | / | 28 | . | /
COc1ccccc1N1CCN(C(=O)C(C)CS(=O)(=O)c2ccc3c(c2)NC(=O)CS3)CC1 (stereo unspecified) | . | . | 68.2 | .
C[C@H](CO)N1C[C@H](C)[C@@H](CN(C)Cc2ccccc2)Oc2cc(C3=CCCC3)ccc2S1(=O)=O | / | 17 | . | /
COc1cc(CNCC(C)C)c(Br)cc1OCC(=O)NCc1ccccc1 | . | / | / | .
CCSc1nnc(NC(=O)Cc2cccc(OC)c2)s1 | . | / | / | .
O=C(N[C@H]1CC[C@H](CCNS(=O)(=O)c2ccccc2Cl)O[C@@H]1CO)c1ccccc1 | / | 18 | . | /
COC(=O)[C@]12CCCCC=C1N(Cc1ccccc1)C(=O)[C@H](CC(=O)NCC13CC4CC(CC(C4)C1)C3)C2 | / | . | 54 | /
CCOC(=O)c1c(C)oc2c1c(C=NCCO)c(O)c1ccccc12 | . | . | . | 101
C[C@H]1CN([C@@H](C)CO)C(=O)Cc2cc(N(C)C)ccc2O[C@@H]1CN(C)S(=O)(=O)c1ccccc1 | / | . | . | /
Cc1ccc([N+](=O)[O-])cc1S(=O)(=O)Nc1ccc(C(=O)N2CCN(C(=O)c3ccco3)CC2)cc1 | / | . | 54 | .
COc1ccccc1/C=N/NC(=O)c1ccc(CN2C(=O)c3cccc4cccc2c34)cc1 | 59 | . | . | .
O=C1C(=Cc2cn(-c3ccccc3)nc2-c2ccc(OCc3ccccc3F)cc2)SC(=S)N1CCS(=O)(=O)O | / | . | 75 | /
C[C@@H]1CN([C@@H](C)CO)C(=O)c2cc(NS(=O)(=O)c3ccc(F)cc3)ccc2O[C@@H](C)CCCCO[C@@H]1CN(C)S(=O)(=O)c1ccc(Cl)cc1 | / | 25 | . | /
COc1cc(CNC(C)c2ccccc2)c(Br)cc1OCC(N)=O (stereo unspecified) | . | . | 80.3 | .
COc1ccc(S(=O)(=O)N(C)C[C@H]2OCCCC[C@@H](C)Oc3ccc(NC(=O)c4ccccc4)cc3C(=O)N([C@@H](C)CO)C[C@@H]2C)cc1 | / | . | . | /
O=C1/C(=C\c2ccco2)SC(=S)N1C1CCS(=O)(=O)C1 (stereo unspecified) | . | . | 49 | .
O=C1/C(=C\c2ccc(-c3ccccc3Cl)o2)SC(=S)N1CC1CCCO1 (stereo unspecified) | . | / | / | .
CN(C)[C@@H]1C(=O)C(C(=O)NCN2CCCC2)=C(O)[C@@]2(O)C(=O)C3=C(O)c4c(O)cccc4[C@@](C)(O)C3CC12 (stereo partly specified) | 77 | / | / | /
COc1ccc2c3c([nH]c2c1)[C@H](CO)N(Cc1cccnc1)CC31CCN(C(=O)c2cccnc2)CC1 | / | . | . | /
C[C@@H]1CN([C@H](C)CO)C(=O)Cc2cc(NC(=O)C3CC3)ccc2O[C@@H]1CN(C)Cc1ccccc1 | / | 99 | . | /
COc1ccc(-c2[nH]ncc2CN2CCSCC2)c(OC)c1 | . | . | . | .
O=C(c1ccc(NS(=O)(=O)c2ccc(F)cc2)cc1)N1CCCCCC1 | / | 17 | . | .
O=C1CCC(=O)c2ccc3c4c(ccc1c24)CC3 | / | . | 92 | .
CCOC(=O)n1c(=O)n(Cc2ccccc2)c2ccccc21 | . | / | / | .
COc1ccccc1NC(=O)c1ccccc1C(=O)Nc1ccccc1OC | . | . | . | /
C=C(C)CNC(=O)c1ccc(OC2CCN(S(=O)(=O)N(C)C)CC2)cc1 | . | . | . | .

From PubChem BioAssay
